DRD3 antagonist: blocks the human D3 dopamine receptor; max response, negative = inhibition, %; D3R cells, DiscoveRx beta-arrestin luminescence, antagonist mode; hits give low values; P35462; actives 2.5% (n = 360,000); AID 652054; in the data active means max response below about -50%; inconclusive means no clear call, values can overlap the other calls; further: on the % scale 0 is the no-effect control and ±100 the full control effect
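Cells expressing the human receptor were seeded at 1500 cells/well, incubated overnight at 37 degrees C in 5% CO2, then exposed to library compounds with dopamine controls for 90 minutes at 37 degrees C before luminescent detection.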
DRD3 agonist: agonists of human D3 dopamine receptor; P35462; D3R DiscoveRx beta-arrestin cells, luminescence, 90 min; max activation, %; actives 0.58% (n = 410,000); in the data active means max activation above about 30%; further: 0% is about no effect
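Cells at 1500/well, incubated overnight, then treated with pinned compounds (dopamine as control) for 90 min at 37 degrees C. DiscoveRx reagent added for 30 - 60 minutes at room temperature; luminescence read.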
B2AR arrestin: recruits beta-arrestin to the human beta2-adrenergic receptor | P07550 | beta-arrestin recruitment to beta2AR, cell-based reporter | Potency, µM (titrated, usually from 46.1 µM), inactives show at the top dose activation, usual class: activators | actives 0.02% (n = 330,000); active means well fitted activation curve with a large enough effect; inconclusive means small, poorly fitted or top-dose-only effect;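 further: potency means the concentration at half of the fitted maximal effect; 0% = DMSO controls and full agonism = EC100 isoproterenol or metaproterenol; nearly all actives have a fitted effect of over 65% in size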
Target sequence (P07550 whole entry, looked up): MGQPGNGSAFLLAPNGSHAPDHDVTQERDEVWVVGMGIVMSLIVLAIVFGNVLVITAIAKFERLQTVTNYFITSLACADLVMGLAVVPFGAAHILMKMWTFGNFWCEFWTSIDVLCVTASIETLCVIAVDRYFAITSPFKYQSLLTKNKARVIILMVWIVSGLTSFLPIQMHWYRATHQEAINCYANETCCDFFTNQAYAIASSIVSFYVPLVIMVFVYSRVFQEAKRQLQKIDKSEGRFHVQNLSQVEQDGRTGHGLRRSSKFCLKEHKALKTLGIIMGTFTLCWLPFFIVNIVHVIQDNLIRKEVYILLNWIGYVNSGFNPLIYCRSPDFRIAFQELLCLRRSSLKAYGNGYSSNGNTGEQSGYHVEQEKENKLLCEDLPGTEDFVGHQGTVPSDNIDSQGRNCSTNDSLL
Giardia killer: Giardia lamblia killing; AID 540267; activity change, % at 7.66 µM, hits read low; Giardia lamblia trophozoite viability; actives 0.15% (n = 340,000); in the data active means activity change below about -80%; inconclusive means between about -30% and that limit;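 further: parasites exposed to compound for two days anaerobically before the ATP read; on the % scale 0 is the no-effect control and ±100 the full control effect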
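Luminescent ATP signal served as the viability read-out, measured 15-30 min after adding ATP detection reagent to trophozoites that had been incubated with compounds for 48 hrs at 37 deg C anaerobically at 100 cells/well.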
Starred values were filed as active, the others as inactive; ? = inconclusive; / = no result given. Shown are actives, neighbours in structure and some others; about 2.8% of the full set was active somewhere.

SMILES | DRD3 antagonist | DRD3 agonist | B2AR arrestin | Giardia killer
Cc1cc(Br)cc2c1N(Cc1ccccc1OC(C)C)C(=O)C2=O | / | -19.5 | / | /
O=C(NNc1ccccc1[N+](=O)[O-])Nc1ccc(Cl)c(Cl)c1 | -6.8 | -5.5 | -0.5% | 2.9
COc1cccc(CN2CCN(C(=O)c3ccco3)CC2)c1 | -25.0 | 37.4* | -0.1% | 14.6
COc1ccc(C(=O)N2CCN(C3CCCCC3)CC2)c(OC)c1 | -85.7* | -1.8 | -0.3% | 15.7
O=C(c1cccs1)N1CCC(N2CCN(c3ccccc3)CC2)CC1 | ? | 47.0* | -0.5% | -1.5
CCN(CC)c1ccc(C=C2C(=O)OC3(CCCCC3)OC2=O)cc1 | 2.5 | -1.8 | 0.2% | 7.6
COC(=O)C(CC(C)C)NC(=O)C(Cc1ccccc1)NC(=O)C1CCCN1C(=O)OC(C)(C)C (stereo not drawn) | -17.2 | -9.3 | 0.1% | 7.3
Cc1c(Cl)c(-c2n[nH]c(=S)n2Cc2ccco2)nn1C | -53.7* | -1.3 | -1.0% | -1.7
COc1cc2nc(NCc3ccccc3)n3nc(-c4ccccc4)nc3c2cc1OC | / | -7.9 | / | /
O=C(Nc1ccc2c(c1)OCCO2)C(C1CC1)N1CCN(C/C=C/c2ccccc2)CC1 (stereo not drawn) | -58.8* | -5.4 | / | /
COc1cc(OC)c(NC(=O)c2noc3c2CSc2ccccc2-3)cc1Cl | / | 34.4* | / | /
O=C(CSc1oc(-c2ccc(F)cc2)nc1S(=O)(=O)c1ccccc1)NC1CCCCC1 | / | 7.6 | / | /
Cn1ccc2cc(S(=O)(=O)N3CCCC(C(=O)NCc4ccc(F)cc4)C3)ccc21 (stereo not drawn) | / | 1.5 | / | /
COc1ccc(C)cc1NC(=O)CN1CCN(C/C=C/c2ccccc2)CC1 | -70.0* | -1.0 | -0.1% | 1.3
COc1ccc(CC2(CO)CCN(Cc3ccc4nsnc4c3)CC2)cc1 | -73.0* | -25.2 | -0.1% | 5.0
COc1cccc(/C=C/C(=O)c2ccc(NC3=NCCCS3)cc2)c1 | -53.7* | -8.2 | 0.0% | -18.7
Cc1onc(-c2c(Cl)cccc2Cl)c1/C(N)=N/OC(=O)C(C)(C)C | -11.6 | 36.1* | -1.0% | 16.1
CCCCCc1ccc(C)cc1O | / | 5.8 | / | /
OC(CNC1CCCCCC1)COc1cccc2ccccc12 (stereo not drawn) | -75.5* | -19.6 | 0.1% | -1.9
O=C1C(Cl)=C(NCCCO)C(=O)c2ccccc21 | -25.1 | -2.2 | -0.1% | ?
CCN(Cc1ccccc1)C(=O)Cn1cc(S(=O)(=O)NC)c(S(=O)(=O)NC)c1 | -51.9* | 0.5 | -0.5% | 3.8
CCn1c(SCc2ccccc2Cl)nc(=O)c2c(C(=O)OC)cc(C3CC3)nc21 | / | -5.9 | / | /
Cc1ccc(CNC(=O)C2CCN(S(=O)(=O)N3CCOCC3)CC2)cc1 | 6.9 | 40.3* | 0.1% | -7.9
CCNC(=S)NCCN1CCOCC1 | -4.3 | -3.1 | -0.3% | -12.1
CCCS(=O)(=O)N1CCCC(C(=O)c2cccc(Cl)c2)C1 (stereo not drawn) | -67.8* | -10.0 | 0.0% | 7.4
SMILES | DRD3 antagonist | DRD3 agonist | B2AR arrestin | Giardia killer
COc1cccc(C2NC(C)(C(=O)O)C3C(=O)N(C(C)C)C(=O)C23)c1O (stereo not drawn) | -53.2* | 3.9 | 0.0% | -20.9
O=C(CN1C(=O)COc2ccc(S(=O)(=O)N3CCCCC3)cc21)NCCc1ccc(Cl)cc1 | / | -15.7 | / | /
Cc1cc(C(=O)NCC2CCCCC2)ccc1[N+](=O)[O-] | -12.9 | -9.1 | 0.5% | 0.4
CC(O)CN(CCN(CC(C)O)CC(C)O)CC(C)O (stereo not drawn) | / | -5.7 | / | /
Cc1nc(SCC(=O)N2c3ccccc3Sc3ccccc32)n[nH]1 | -56.7* | -6.9 | 0.3% | -13.5
COc1cc2c(cc1OC)CN(Cc1cc(=O)oc3cc(C)c(Cl)cc13)CC2 | -5.1 | 10.6 | -0.1% | 9.6
Cc1cnc2c(c1SCC(=O)NCc1ccccc1Cl)c(=O)n(C)c(=O)n2C | / | -14.3 | / | /
CCCN(C(=O)Cn1cnc2sc(C)c(S(=O)(=O)N3CCN(c4ncccn4)CC3)c2c1=O)c1cccc(C)c1 | / | -0.7 | / | /
OCCN1CCN(CCOc2ccccc2-c2ccccc2)CC1 | -84.5* | -23.9 | -0.2% | 2.2
COc1ccc(Nc2ncnc3onc(C)c23)c(OC)c1 | / | -3.3 | / | /
CCC(=O)NC1CC2CCCC(C1)N2Cc1ccc(C)cc1 (stereo not drawn) | -108.2* | -19.7 | -0.1% | 7.1
CCCCN(C)CCNC(=O)c1cc2c(-c3cccc(OC)c3)nn(C)c2s1 | -78.1* | -18.9 | -1.1% | 0.4
Cc1ccc(/C(O)=C/C(=O)C(=O)NNC(=O)C(O)(c2ccccc2)c2ccccc2)cc1 | -87.6* | 3.8 | 0.1% | 1.9
COc1ccc(OC)c(NC(=O)CCN2CCN(c3ccccc3F)CC2)c1 | 1.5 | 64.2* | 0.5% | -9.4
CC(C)(C)C(=O)N1CCN(C(c2ccccc2)c2ccccc2)CC1 | -8.8 | 3.9 | 0.4% | -3.5
Cc1ccc(NS(=O)(=O)c2ccccc2)c(C)c1 | / | / | / | 10.6
COc1ccc(-c2c(-c3ccsc3)oc(=O)c3cc(OC)c(OC)cc23)cc1 | 60.7 | 39.2* | 0.2% | 2.4
Nc1n[nH]c2ccccc12 | 7.9 | 23.7 | 0.0% | 14.4
CCn1c(=O)[nH]c2ccccc2c1=O | -56.3* | -8.3 | 0.4% | -16.1
Cc1cccc(/C=C/C(=O)c2ccc(NC3=NCCCS3)cc2)c1 | -56.9* | -2.2 | -0.9% | -5.8
CCCCc1nn2c(=O)cc(COC(=O)c3ccccc3NC(=O)c3ccccc3OC)nc2s1 | / | -0.8 | / | /
Cc1ccc(-c2nnc(COC(=O)c3ccco3)o2)cc1 | -95.4* | -5.1 | 0.4% | 16.0
Cc1cc(/C=N/NC(=O)c2ccc(O)cc2)c(C)n1C1CC1 | -54.0* | -3.4 | 0.1% | 14.6
CC(=O)c1ccc(-c2c(C3C4C=CCCC4(C)C(=O)N3Cc3ccccc3)ccc3ccccc23)cc1 (stereo not drawn) | / | / | / | 12.2
C[C@@H]1CC=C[C@H]2[C@H]1C(=O)N(Cc1ccccc1)[C@H]2c1ccc(-c2ccoc2)cc1F | -62.5* | -26.2 | -1.1% | -18.5
SMILES | DRD3 antagonist | DRD3 agonist | B2AR arrestin | Giardia killer
CCC(C)NC(=O)c1ccccc1NC(=O)C1CCN(S(=O)(=O)Cc2ccccc2)CC1 (stereo not drawn) | / | -3.7 | / | /
COc1ccc(Sc2nnc(Cc3ccccc3)c3ccccc23)cc1 | ? | -20.9 | 0.3% | 2.5
Cc1nc2nc(SCC(=O)NCCc3ccc(Cl)cc3)nn2c(C)c1Cc1c(F)cccc1Cl | / | -28.3 | / | /
CCOc1ccc(N=Nc2ccc(O)c3ncccc23)cc1 | -58.4* | -2.9 | -0.6% | -11.6
COc1ccc(CNC(=O)C2CCN(C(=O)c3ccc(-n4ccc5ccccc54)s3)CC2)cc1 | / | 6.5 | / | /
Cc1ccc(CNC(=O)CCCn2c(=O)c3ccccc3n(Cc3ccccc3C)c2=O)cc1 | / | 7.8 | / | /
COc1ccc2[nH]c(S(=O)Cc3ncc(C)c(OC)c3C)nc2n1 (stereo not drawn) | / | 1.9 | / | /

Assay outcomes from PubChem BioAssay.
